In PMC4336329 (PLoS ONE, 2015):
The campaign covered roughly 310,000 compounds. About 14,000 (4.5%) showed an effect of 50% or more. Effects have a minus sign here. The entries come from a sample that favours strong results as a whole.

These molecules were tested against human ether-à-go-go-related gene (hERG) potassium channel (human, UniProt Q12809) (assay: primary screen, population patch clamp on CHO cells stably expressing hERG; higher = less effect of the substance).
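Further: peak tail current of the secondary pulse compared with the same well before compound.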

human ether-à-go-go-related gene (hERG) potassium channel, sequence (Q12809 whole entry, looked up): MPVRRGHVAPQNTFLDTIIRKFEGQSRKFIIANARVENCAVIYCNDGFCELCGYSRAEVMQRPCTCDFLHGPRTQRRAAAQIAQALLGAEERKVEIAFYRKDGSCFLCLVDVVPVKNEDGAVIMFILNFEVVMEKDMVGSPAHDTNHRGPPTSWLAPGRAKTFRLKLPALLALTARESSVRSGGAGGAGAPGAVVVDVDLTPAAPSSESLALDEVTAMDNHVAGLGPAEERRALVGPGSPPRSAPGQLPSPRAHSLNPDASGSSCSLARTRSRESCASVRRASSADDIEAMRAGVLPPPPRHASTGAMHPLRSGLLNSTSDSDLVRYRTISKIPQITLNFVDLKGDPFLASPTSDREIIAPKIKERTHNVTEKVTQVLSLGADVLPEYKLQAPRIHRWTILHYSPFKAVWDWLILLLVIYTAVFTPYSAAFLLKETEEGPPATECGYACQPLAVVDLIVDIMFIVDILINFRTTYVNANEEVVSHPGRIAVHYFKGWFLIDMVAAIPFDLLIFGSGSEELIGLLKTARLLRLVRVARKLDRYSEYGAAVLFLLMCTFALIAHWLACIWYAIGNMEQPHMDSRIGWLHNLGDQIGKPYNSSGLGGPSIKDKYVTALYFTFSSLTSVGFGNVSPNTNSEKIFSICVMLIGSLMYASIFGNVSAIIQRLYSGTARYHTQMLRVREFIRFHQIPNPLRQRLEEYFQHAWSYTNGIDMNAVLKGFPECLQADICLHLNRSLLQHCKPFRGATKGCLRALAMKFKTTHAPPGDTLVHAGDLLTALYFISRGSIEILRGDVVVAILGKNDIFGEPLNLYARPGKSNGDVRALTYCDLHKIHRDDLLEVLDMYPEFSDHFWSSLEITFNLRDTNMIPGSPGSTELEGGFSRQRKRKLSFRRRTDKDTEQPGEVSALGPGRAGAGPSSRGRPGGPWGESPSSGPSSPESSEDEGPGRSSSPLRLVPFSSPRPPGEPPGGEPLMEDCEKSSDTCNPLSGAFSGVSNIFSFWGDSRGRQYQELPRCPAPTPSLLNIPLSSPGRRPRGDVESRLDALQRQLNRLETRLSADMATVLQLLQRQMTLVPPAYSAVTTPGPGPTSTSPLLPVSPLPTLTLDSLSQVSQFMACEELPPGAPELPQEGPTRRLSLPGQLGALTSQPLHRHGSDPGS

SMILES | hERG current change (%, negative = inhibition) at 10uM
COc1ccc(NC(=O)CN(C)C(=O)c2cccc(S(=O)(=O)N3CCN(c4ccccc4)CC3)c2)cc1 | -3.62%
O=C1c2ccccc2NC(c2cccc(F)c2)N1Cc1ccccc1 (centres unmarked) | -71.1%
Cn1ncnc2c(=O)n(C)c(=O)nc1-2 | -2.67%
Cc1ccccc1-c1cc2nc(C)c(Cl)c(=O)n2[nH]1 | -8.26%
CCN(CC)S(=O)(=O)c1ccc2oc(Nc3ccc(OC)cc3OC)nc2c1 | 9.24%
c1ccc(-c2nc(NC3CCCC3)c3ccccc3n2)cc1 | 20.5%
CCOC(=O)CSc1nc2c(sc3ccccc32)c(=O)n1CCCN1CCOCC1 | -65.9%
CCOc1cc(/C=N/NC(=O)c2nn(C)cc2Br)ccc1OCc1ccccc1Cl | -14.7%
CC1CCN(C(=O)COC(=O)c2cc(Cl)cc(Cl)c2N)CC1 | -19.9%
O=C1C2CC=CCC2C(=O)N1CNc1ccccc1 (centres unmarked) | 14.7%
Cc1cnc(NC(=O)CSc2nc3ccccc3c(=O)[nH]2)s1 | -7.72%
COc1ccc(C2C(=O)N(C3CCCCC3)CC(=O)N2C2CCCC2)cc1 (centres unmarked) | -12.1%
COc1ccc(C(CCN2CCCC2)c2c(O)cc(OC)cc2OC)cc1 (centres unmarked) | -61.2%
C=CCNC(=O)CN(Cc1ccccc1)S(=O)(=O)c1ccccc1 | -4.02%
O=c1[nH]nnc2c1sc1nc(N3CCOCC3)c3c(c12)CCCC3 | -12.4%
COc1cc2c(C(=O)N3CCN(c4cccc(Cl)c4)CC3)cn(CC(C)C)c(=O)c2cc1OC | -63.6%
CC(=O)N1CCN(C(=O)c2cc(-c3ccc(Cl)s3)nc3ccccc23)CC1 | -51.8%
Cc1nc(SCc2c(Cl)cccc2Cl)nc(OC(=O)N(C)C)c1C | -4.32%
O=C(CN1C(=O)C2CC=CCC2C1=O)NCC1COc2ccccc2O1 (centres unmarked) | 1.42%
C=CCn1c(SCC(=O)N2CCN(c3ccc(F)cc3)CC2)nnc1-c1cccs1 | -68.9%
CC(C)(C)OC(=O)N1CCC(c2cc(=O)n3[nH]cc(C(=O)Nc4ccc(F)c(Cl)c4)c3n2)CC1 | 6.92%
COc1ccc(/C=C/CN2CCC(Oc3ccc(C(=O)N4CCCCC4)cc3)CC2)cc1 | -53.6%
C[N+]1(CC(=O)Nc2ccc(F)cc2)CCN(C(=O)c2ccco2)CC1.[Cl-] | 13.2%
O=c1c(C(c2ccc(Cl)cc2)c2c(O)nc3n(c2=O)CCCS3)c(O)nc2n1CCCS2 | 21.3%
CN(C)CCCN(Cc1cc2cc3c(cc2[nH]c1=O)OCO3)C(=S)Nc1cccc(Cl)c1 | -45.7%

SMILES | hERG current change (%, negative = inhibition) at 10uM
COc1cc(OC)cc(C(=O)NCc2cc(C)nc3ccccc23)c1 | -2.16%
CN(C(=O)C(Cl)Cl)C1CC2C=CC1C2 (centres unmarked) | 5.29%
O=C(C1=C[C@H](c2ccc(Br)cc2)C[C@H](OCCCCO)O1)N1CCN(Cc2ccccc2)CC1 | -80.8%
COc1ccc([N+](=O)[O-])cc1NC(=O)C1(c2ccc(OC)c(OC)c2)CCOCC1 | -14.4%
COc1ccc(N2CCN(C(=O)CN(c3cccc(OC)c3)S(=O)(=O)c3ccccc3)CC2)cc1 | -19.4%
CC1(C)Cc2c(cnn2-c2ccc(F)cc2)C(NC(=O)C2=NNC(=O)CC2)C1 (centres unmarked) | -68.4%
O=C(CCn1c(=O)[nH]c2ccsc2c1=O)N1CCN(c2ccc([N+](=O)[O-])cc2)CC1 | -35.2%
Cn1c(CCN2CCCCCC2)nc2cc(NC(=O)Nc3ccccc3)ccc21 | -35.7%
COc1ccc(CN(C)CC(=O)Nc2ccccc2C(=O)NC2CC2)cc1OC | -21.7%
O=C1CCN(Cc2ccc([N+](=O)[O-])cc2)CCN1[C@H](CO)c1ccccc1 | -37.4%
CCn1cc(CN2CCC(C(=O)Nc3ccc(Oc4ccccc4F)cc3)CC2)c(C)n1 | -72.9%
CC(=O)N1CCN(CC(=O)Nc2ccccc2C(=O)NCc2ccc(C)cc2)CC1 | -25.4%
O=C(c1ccco1)N1CCN(C(=O)C2CC(=O)N(c3ccc(Cl)cc3)C2)CC1 (centres unmarked) | -75.4%
Cl.O=C(CCN1CCc2ccccc2CC1)c1ccc2c(c1)OCCO2 | -60.6%
COc1cc(C(=O)O)cc(NC(=O)c2cccs2)c1OC | 13%
O=C(O)c1cc(-c2ccccc2)n(-c2ccc(Cl)cc2Cl)n1 | 21.5%
COC(=O)C1=C(O)/C(=C\c2ccc(CNC(=O)C(=O)Nc3ccc(C)c(C)c3)o2)N=C1C | -17.8%
O=C(c1ccc(S(=O)(=O)c2ccccc2Cl)c([N+](=O)[O-])c1)N1CCCCCC1 | -11%
Cn1c(N2CCC(C(N)=O)CC2)nc2c1c(=O)n(Cc1ccc(Br)cc1)c(=O)n2C | -57.3%
O=C(C[n+]1cccc2ccccc21)c1ccc(NC(=O)c2ccccc2)cc1.[Br-] | 8.45%
CN1C2CCC1CC(OC(=O)c1ccc(Cl)cc1)C2.Cl (centres unmarked) | -48.9%
Cc1ccc(C)c(Cn2cnc3c(nnn3-c3ccc(F)cc3)c2=O)c1 | -2.53%
CC(C)c1ccc(/C=C(\NC(=O)c2ccccc2)C(=O)NCCN2CCOCC2)cc1 | -61%
CC(C)CNC(=O)/C(C#N)=C1\N=C(NC(=O)c2ccco2)c2ccccc21 | -60.4%
CCC(C)NC(=O)CSc1nnc(-c2cc(-c3cccs3)nc3ccccc23)o1 (centres unmarked) | -0.833%

SMILES | hERG current change (%, negative = inhibition) at 10uM
COc1ccc(CC2(CO)CCN(C(C)COc3ccccc3)CC2)cc1 (centres unmarked) | -82%
CC1(c2nnc(-c3ccccc3)o2)CC(c2ccccc2)=NO1 (centres unmarked) | -11.6%
O=C(COC(=O)c1ccccc1O)Nc1cc(S(=O)(=O)N2CCCCCC2)ccc1Cl | -9%
O=S(=O)(c1ccccc1)c1nc(-c2ccccc2)oc1NCc1cccnc1 | 8.28%
O=C(/C=C/Nc1ccc(S(=O)(=O)Nc2cnc3ccccc3n2)cc1)c1cccnc1 | -12.9%
CCC/C(=N\NC(=O)C1CC1)c1ccccc1 | -2.21%
O=C1N(Cc2cccnc2)C[C@@H]2C[C@@H](c3ccccc3C(F)(F)F)N3CCC[C@@]123 | -11.2%
CCCCNC(=O)c1ccc(CS(=O)(=O)c2ccc(C)cc2)o1 | 15.1%
O=C(O)CC(c1cccc(C(F)(F)F)c1)N1CCS(=O)(=O)CC1 (centres unmarked) | 2.42%
O=C(CSc1nc(-c2ccc(F)cc2)cs1)N1CCOCC1 | -25.4%
Cn1c(=O)c2c(SCc3cccnc3)nc(C3CC3)nc2n(C)c1=O | -9.63%
CCn1c(SCC(=O)NC(=O)NC(C)(C)C)nc2ccccc21 | 4.41%
COc1ccc(/C=N/n2cnc3c([nH]c4ccccc43)c2=O)cc1CO | 11.2%
COc1cccc(CNC(=O)CCC2CCCN(C(=O)c3ccc(OC)c(F)c3)C2)c1 (centres unmarked) | -9.79%
O=[N+]([O-])c1ccc(N2CCOCC2)c2cccnc12 | -25%
CC1=C(C(=O)N2CCCC(N3CCN(c4cccc(C(F)(F)F)c4)CC3)C2)OCCO1 (centres unmarked) | -17.9%
O=C(C1CC1)N(CCN(Cc1ccccc1)C(=O)C1CC1)Cc1ccccc1 | -28.9%
CC(=O)c1ccc(NC(=O)C(C)NCc2ccccc2Cl)cc1 (centres unmarked) | -0.834%
CCc1noc(C)c1C(=O)NNC(=O)c1nn(C)c(=O)c2ccccc12 | -50.2%
Cc1nc(N2CCOCC2)c2c3c(sc2n1)CCC3 | 10.4%
CCOc1ccc(/C=N/OCC(=O)NCc2cccs2)cc1 | -11.6%
O=C(NCC(c1ccco1)N1CCCCC1)c1ccc(NS(=O)(=O)c2ccc(F)cc2)cc1 (centres unmarked) | -13%
CCCn1cnc2cc(NCc3cccc(OC)c3)ccc21 | -67.2%
COc1ccc2c(C)cc(SCC(=O)Nc3cccnc3Cl)nc2c1 | 10.3%
COCCCN(C(=O)CSCC(=O)Nc1cccc(C)c1)c1c(N)n(Cc2ccccc2)c(=O)[nH]c1=O | 11.3%

SMILES | hERG current change (%, negative = inhibition) at 10uM
CC(=O)Nc1ccc(S(=O)(=O)N2CCC(N3CCCC3)CC2)cc1 | 13.2%
Cc1cccc(Nc2nc(NCc3ccco3)nc(N)c2[N+](=O)[O-])c1 | 10.6%
O=C(Cc1ccccc1)Nc1cccc(-c2nc3ncccc3o2)c1 | 13.6%
O=C(COc1ccccc1O)Nc1ccccc1Cl | -4.32%
CCCC(c1nnnn1CCOC)N1CCN(C(=O)c2ccco2)CC1.Cl (centres unmarked) | -4.1%
CC1CCN(S(=O)(=O)c2ccc3c(c2)N(CC(=O)NCCCN2CCCCC2C)C(=O)CS3)CC1 (centres unmarked) | 0.668%
O=C(Nc1ccc(CN2CCOCC2)cc1)c1ccc(Br)o1 | 1.56%
CCN1CCN(CC(O)COC(C)C)CC1.Cl (centres unmarked) | 2.08%
Cc1ccc(NC(=O)CN2CCN(Cc3ccccc3)CC2)cc1F | -71.2%
CCn1cc(CN2CCCC(C(=O)Nc3cccc(-c4cc5ccccc5[nH]4)c3)C2)cn1 (centres unmarked) | -6.49%
Cc1cccc(C)c1NC(=O)/C(C#N)=C/c1ccsc1 | -13.2%
Cc1cc(C)c2nc(-c3cccnc3)cc(C(=O)NC(C)c3cnn(C)c3C)c2c1 (centres unmarked) | -30.6%
O=C(Oc1c(Cl)cc(Cl)c2ccccc12)N1CCCC1 | -25.9%
COc1ccc(N2CCCC2)c(NC(=O)COc2ccccc2Cl)c1 | 14.8%
O=C(Nc1ccnn1C1CCN(C/C=C/c2ccc(F)cc2)CC1)C1CCCC1 | -76.2%
COc1ccc(S(=O)(=O)N(C)CC(=O)NCCN2CCOCC2)cc1Cl | 6.98%
COc1ccc(OC)c(N2C(=O)NC(=O)C3(Cc4cc(C)ccc4N(C)C3)C2=O)c1 (centres unmarked) | -5.52%
O=C(Cc1csc(NC(=O)c2ccc(F)cc2)n1)NO | -3.56%
CC(C)CN(C(=O)Cn1c(C(F)(F)F)nc2ccccc21)C1CCS(=O)(=O)C1 (centres unmarked) | -9.53%
COc1cc(NC(=O)CSc2nnnn2-c2ccccc2)cc(OC)c1OC | -0.308%
CN(C(=S)Nc1ccc(F)cc1)C(c1ccccc1)c1ccccc1 | 11.1%
COc1cc(/C=N/NC(=O)c2ccncc2)ccc1OCc1cnc(Cl)s1 | 2.43%
N#Cc1cc2ccccc2nc1SCC(=O)NC1CC1 | 4.58%
